Data: the supplement of paper PMC6522484
± gives the standard deviation of the averaged measurements.

Legend:
[1] = tested on: DLD1; assay: cell viability (CellTiter-Glo) relative to plate median (fraction of plate median); higher = more viable cells; conditions: 5 µM; treatment time 24 h; reporter: 7TFP
Procedure, shortened: (§1)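 For this screen, colorectal cancer cell lines carrying stable lentiviral TCF/Wnt firefly luciferase reporters, either 7TFP or TCF4/Wnt, were seeded into 384-well plates. A day's wait of 24 h preceded addition of library compounds at a final 5 µM, which stayed on the cells for 24 h. Firefly luciferase or CellTiterGlo luminescence, read on parallel plates, was normalised to the plate median per well, and the reported value is the mean of two independent replicates.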

[2] = tested on: HCT116; assay: as above; conditions: 5 µM; treatment time 24 h; reporter: TCF4/Wnt
Procedure, shortened: as §1

[3] = tested on: SW480; assay: as above; conditions: 5 µM; treatment time 24 h; reporter: 7TFP
Procedure, shortened: as §1

[4] = tested on: DLD1; assay: TCF/Wnt firefly luciferase reporter signal relative to plate median (fraction of plate median); higher = higher Wnt reporter signal; conditions: 5 µM; treatment time 24 h; reporter: 7TFP
Procedure, shortened: as §1

[5] = tested on: SW480; assay: as above; conditions: 5 µM; treatment time 24 h; reporter: 7TFP
Procedure, shortened: as §1

Row | SMILES | cell viability [1] | cell viability [2] | cell viability [3] | TCF/Wnt firefly luciferase reporter signal [4] | TCF/Wnt firefly luciferase reporter signal [5]
1 | COC(=O)C[C@H]1C(C)(C)[C@@H](OC(C)=O)[C@@H]2CC3C4CC(=O)O[C@@H](c5ccoc5)[C@]4(C)CCC3[C@@]1(C)C2=O (stereo not given in full) | 1.05 ± 0.042 | 0.946 ± 0.011 | 1.015 ± 0.0071 | 0.966 ± 0.1 | 1.005 ± 0.0071
2 | CCOC(=O)[C@H](CCc1ccccc1)N[C@@H](C)C(=O)N1[C@H](C(=O)O)C[C@@H]2CCC[C@@H]21 | 1.11 ± 0.17 | 1.08 ± 0.014 | 1.1 ± 0.042 | 1.06 ± 0.035 | 1.06 ± 0.1
3 | CNCCC(Oc1ccc(C(F)(F)F)cc1)c1ccccc1 (stereo not given) | 0.9505 ± 0.00071 | 0.952 ± 0.12 | 0.948 ± 0.069 | 1.2 ± 0.26 | 0.993 ± 0.052
4 | C[C@@H]1O[C@@H](O[C@H]2[C@H](Oc3cc(O)c4c(=O)cc(-c5ccc(O)cc5)oc4c3)O[C@H](CO)[C@@H](O)[C@@H]2O)[C@H](O)[C@H](O)[C@H]1O | 1.04 ± 0.035 | 1.03 ± 0.054 | 0.98 ± 0.015 | 0.989 ± 0.013 | 1.02 ± 0.079
5 | CC(=O)c1c(O)cc(O)cc1O | 1.02 ± 0.035 | 1.03 ± 0.035 | 1.04 ± 0.068 | 1.08 ± 0.042 | 0.938 ± 0.033
6 | O=c1c2ccccc2oc2ccccc12 | 0.986 ± 0.016 | 0.98 ± 0.043 | 0.98 ± 0.029 | 0.985 ± 0.036 | 0.916 ± 0.03
7 | N[C@@H](Cc1ccc(O)c(O)c1)C(=O)O | 1.075 ± 0.0071 | 1.03 ± 0.064 | 0.99 ± 0.071 | 1.01 ± 0.04 | 1.09 ± 0.042
8 | O=c1[nH]c(=O)n([C@H]2C[C@H](O)[C@@H](CO)O2)cc1F | 0.609 ± 0.026 | 1.05 ± 0.057 | 0.963 ± 0.024 | 0.688 ± 0.12 | 0.971 ± 0.069
9 | CC(=O)O[C@H]1C[C@@]2(C)[C@@H](C[C@@H](O)[C@H]3[C@@]4(C)CC[C@@H](O)[C@@H](C)[C@@H]4CC[C@@]32C)/C1=C(\CCC=C(C)C)C(=O)O | 1.04 ± 0.05 | 1 ± 0.054 | 1.04 ± 0.028 | 1.12 ± 0.05 | 1.06 ± 0.064
10 | O=C(CCc1ccc(O)cc1)c1c(O)cc(O)cc1O | 0.974 ± 0.093 | 0.88 ± 0.047 | 0.933 ± 0.0042 | 0.75 ± 0.047 | 0.858 ± 0.037
11 | CCOC(=O)C1=C(COCCN)NC(C)=C(C(=O)OC)C1c1ccccc1Cl (stereo not given) | 0.998 ± 0.031 | 1.01 ± 0.097 | 1.03 ± 0.083 | 1.02 ± 0.11 | 1.04 ± 0.042
12 | Nc1nc(=O)c2[nH]c(=O)cnc2[nH]1 | 1.01 ± 0.14 | 1.06 ± 0.078 | 0.954 ± 0.018 | 0.981 ± 0.098 | 0.987 ± 0.075
13 | FC(F)(F)COCC(F)(F)F | 0.944 ± 0.047 | 0.922 ± 0.041 | 0.99 ± 0.029 | 0.762 ± 0.016 | 0.825 ± 0.1
14 | Oc1ccc([C@H]2Oc3cc(O)cc(O)c3C[C@H]2O)cc1 | 1.045 ± 0.0071 | 1.01 ± 0.14 | 0.974 ± 0.021 | 1.01 ± 0.12 | 1.01 ± 0.07
15 | COc1cc(OC)c2ccc(=O)oc2c1 | 1.08 ± 0.057 | 0.999 ± 0.2 | 1.07 | 1.02 ± 0.084 | 1.01 ± 0.071
16 | Nc1nc2c(ncn2[C@H]2C[C@H](O)[C@@H](CO)O2)c(=O)[nH]1 [Desoxyguanosin] | 1 ± 0.013 | 1.01 ± 0.11 | 1.004 ± 0.0078 | 0.989 ± 0.016 | 0.997 ± 0.018
17 | CN1CCC(=C2c3ccccc3CCc3sccc32)CC1 | 1.07 ± 0.014 | 1.14 ± 0.17 | 1.1 ± 0.064 | 1.05 ± 0.11 | 0.934 ± 0.061
18 | COc1cc(/C=C/C(=O)O)ccc1O [Ferulic acid (Biofocus)] | 0.923 ± 0.17 | 1.05 ± 0.028 | 1.02 ± 0.014 | 0.962 ± 0.012 | 1.04 ± 0.069
19 | CC[C@@H]1C(=O)OC[C@@H]1Cc1cncn1C | 1.015 ± 0.0071 | 0.953 ± 0.067 | 0.992 ± 0.012 | 1.18 ± 0.05 | 1.16 ± 0.16
20 | CCCCCCCCCCCCCCCCCCCCCCO | 1.04 ± 0.076 | 0.941 ± 0.065 | 0.97 ± 0.036 | 0.869 ± 0.032 | 0.927 ± 0.066
21 | COc1ccc(-c2cc(=O)c3c(OC(C)=O)cc(OC(C)=O)cc3o2)cc1 | 1.04 ± 0.064 | 1.07 ± 0.13 | 1.17 ± 0.057 | 1.09 | 1.21 ± 0.092
22 | COC(=O)C[C@H]1C(C)(C)[C@@H](O)[C@@H]2CC3=C4CC(O)O[C@@H](c5ccoc5)[C@]4(C)CCC3[C@@]1(C)C2=O (stereo partly drawn) [3,16-DIDEOXYMEXICANOLIDE-3beta-DIOL] | 1.1 ± 0.085 | 1.04 ± 0.042 | 1.035 ± 0.0071 | 1.02 ± 0.15 | 0.896 ± 0.076
23 | C=C[C@@](C)(O)CCC1C(=C)CCC2[C@@](C)(CO)CCC[C@]12C (stereo not given in full) | 1.005 ± 0.0071 | 1.14 ± 0.16 | 1.1 ± 0.021 | 0.967 ± 0.017 | 1.01 ± 0.067
24 | C#CCN(C)Cc1ccccc1 | 0.947 ± 0.053 | 1.08 ± 0.042 | 0.943 ± 0.0099 | 1.14 ± 0.014 | 1.03 ± 0.05
25 | CC[N+](CC)(CC)CCOc1cccc(OCC[N+](CC)(CC)CC)c1OCC[N+](CC)(CC)CC | 0.9365 ± 0.0021 | 0.972 ± 0.017 | 0.945 ± 0.093 | 0.989 ± 0.1 | 0.873 ± 0.21
26 | CCCC(C(=O)OCCN(CC)CC)(c1ccccc1)c1ccccc1 | 1.03 ± 0.098 | 0.972 ± 0.04 | 1.03 ± 0.028 | 1.22 ± 0.22 | 1.06
27 | CN(C)[C@@H]1C(O)=C(C(N)=O)C(=O)[C@@]2(O)C(O)=C3C(=O)c4c(O)cccc4[C@@](C)(O)[C@H]3[C@H](O)[C@@H]12 | 1.02 ± 0.17 | 1.07 ± 0.071 | 1.01 ± 0.021 | 0.901 ± 0.18 | 1 ± 0.071
28 | O=C1CCc2cc(OCCCCc3nnnn3C3CCCCC3)ccc2N1 | 0.979 ± 0.03 | 1.09 ± 0.028 | 1.035 ± 0.0071 | 1.03 ± 0.021 | 0.987 ± 0.075
